Calb FLC: C. albicans growth inhibition with fluconazole, primary screen, CaCi-2 strain, Alamar Blue fluorescence; C. albicans CaCi-2 (fluconazole-resistant clinical isolate) + fluconazole, 48 h; growth inhibition, % (concentration not given with the values); actives 0.57% (n = 300,000); AID 1979, 2009;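 active = growth inhibition above about 58% in most replicates, limit read from the data, passing the limit was not always enough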;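 note: all wells also contain fluconazole at 8 µg/ml as a sub-toxic cotreatment; 0% = median of DMSO wells and 100% = median of geldanamycin control wells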
PP1 counter: PP1-alpha phosphatase inhibitors, primary screen, counter-screen for PP5 inhibitor project, biochemical, fluorescence, OMFP substrate, single point; Serine/threonine-protein phosphatase PP1-alpha catalytic subunit (Homo sapiens), P62136; purified PP1alpha; inhibition, % at 6.7 µM; actives 0.9% (n = 320,000); AID 2235, 2010;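 active = inhibition above the mean inhibition of all tested compounds plus 3 SD, computed separately for each screening campaign, cut at about 15% in these data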
Target sequence (P62136 whole entry, looked up): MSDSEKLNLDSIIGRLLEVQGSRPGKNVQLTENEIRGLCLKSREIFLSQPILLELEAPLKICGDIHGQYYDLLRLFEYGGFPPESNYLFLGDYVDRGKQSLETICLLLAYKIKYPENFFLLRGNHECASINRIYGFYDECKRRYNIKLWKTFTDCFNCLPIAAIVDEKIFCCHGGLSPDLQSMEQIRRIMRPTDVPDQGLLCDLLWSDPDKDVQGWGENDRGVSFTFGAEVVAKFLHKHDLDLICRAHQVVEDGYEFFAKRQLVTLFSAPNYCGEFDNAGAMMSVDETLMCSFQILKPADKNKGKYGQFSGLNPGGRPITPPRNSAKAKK
ALR inh: inhibitors of human ALR sulfhydryl oxidase, primary screen, biochemical, H2O2 detection, HRP-luminol luminescence, single point. actives 3.8% (n = 290,000). inhibition, % (no concentration beside the values). FAD-linked sulfhydryl oxidase ALR (Homo sapiens), P55789. purified ALR, DTT oxidation;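 active = mean replicate inhibition above about 79%, with every replicate also reaching it, limit read from the data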
Target sequence (P55789 whole entry, looked up): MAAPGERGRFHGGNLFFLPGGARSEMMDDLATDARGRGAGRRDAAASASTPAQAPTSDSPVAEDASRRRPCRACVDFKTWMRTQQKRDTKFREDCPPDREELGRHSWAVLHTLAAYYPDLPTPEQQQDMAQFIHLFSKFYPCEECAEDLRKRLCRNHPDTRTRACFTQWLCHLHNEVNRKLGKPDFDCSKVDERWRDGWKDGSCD
CSC inhib: cancer stem cell viability inhibitors, primary screen, luminescence | inhibition, % at 7.5 µM | actives 1.1% (n = 300,000) | cancer stem cell-like cells viability; in the data active = inhibition above about 75%; tested in HMLE shEcad cells
PP5 primary: PP5 phosphatase inhibitors, primary screen, biochemical, fluorescence; inhibition, % at 6.7 µM; purified PP5c, OMFP substrate fluorescence; actives 0.18% (n = 320,000); AID 1987, 2009;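 active = inhibition above the campaign's mean inhibition across all tested compounds plus 3 SD, cut at about 9.5% in these data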;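 note: 0% = DMSO only and 100% = 100 µM cantharidin control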
* = called active by the depositor; ! = a repeat was not active. Compounds with a hit are over-represented: about 5.4% of the library has one in this group of screens.

`Cn1cc(S(=O)(=O)N2CCCC2)cc1C(=O)NCc1ccc(Cl)cc1` gave Calb FLC 5, PP1 counter 3, ALR inh -2, CSC inhib -13 and PP5 primary 3.
Cn1nc(-c2ccc(Cl)cc2)nc2c(=O)n(C)c(=O)nc1-2 was read as Calb FLC 71, PP1 counter 37*, ALR inh -176, CSC inhib 119* and PP5 primary 12*.
Screening CC(C)CCNC(=O)c1ccc2c(c1)N(Cc1ccccc1)C(=O)CS2=O (stereo not drawn) returned Calb FLC 2, PP1 counter -3, ALR inh -3, CSC inhib -4 and PP5 primary -1.
CC(C)C[C@H]1CN=C(Nc2ccccc2)N1CCCC1CCCCC1 was read as Calb FLC 77*, PP1 counter -1, ALR inh 4, CSC inhib 27 and PP5 primary 1.
Screening Cc1ccc2c(=O)cc(C(=O)NC3CCS(=O)(=O)C3)oc2c1C (stereo not drawn) returned Calb FLC -2, PP1 counter -2, ALR inh 98* and PP5 primary -1.
`CCCc1c(O)c2ccccc2[nH]c1=O` gave Calb FLC -6, PP1 counter -1, ALR inh -1, CSC inhib -3 and PP5 primary 0.
`CCOc1ccc(NCc2cc3cc(OC)ccc3[nH]c2=O)cc1` gave Calb FLC 7, PP1 counter -2, ALR inh 24, CSC inhib 13 and PP5 primary 4.
For O=C(NCc1n[nH]c(=S)n1-c1cccc(Cl)c1)c1ccc(S(=O)(=O)N2CCCC2)cc1 the results were Calb FLC -33, PP1 counter 3, ALR inh 94*, CSC inhib -16 and PP5 primary 0.
For CC(=O)c1ccc(OCc2cc(C(=O)NC(C)c3cnn(C)c3)no2)cc1 (stereo not drawn) the results were Calb FLC 6, PP1 counter -3, ALR inh -1, CSC inhib -3 and PP5 primary 3.
`COc1ccc(C2=NOC(Cn3c(Cc4ccc(Cl)cc4)nc4c3c(=O)n(C)c(=O)n4C)C2)cc1` (stereo not drawn) gave Calb FLC -3, PP1 counter -2, ALR inh -6, CSC inhib -34 and PP5 primary 3.
Screening Cc1ccc(O)c(-c2cc(C(=O)NCc3ccncc3)[nH]n2)c1 returned Calb FLC -3, PP1 counter -3, ALR inh 90*, CSC inhib -7 and PP5 primary 0.
Screening COc1ccc(NC(=O)c2cc(C)nc3ccccc23)cc1S(=O)(=O)N1CCOCC1 returned ALR inh -1 and CSC inhib -6.
NS(=O)(=O)c1ccc(N2N=C(c3ccc(Br)cc3)CC2c2ccc(F)cc2)cc1 (stereo not drawn) was read as Calb FLC 3, PP1 counter 2, CSC inhib 125* and PP5 primary 6.
`C=CCNc1nc(-c2ccccn2)nnc1-c1ccccc1` gave Calb FLC -88, PP1 counter 3, ALR inh -1, CSC inhib -13 and PP5 primary 0.
`CC1(C)C2(C#N)C(N)=NC3(OCCO3)C12C#N` (stereo not drawn) gave Calb FLC -4, PP1 counter -2, ALR inh 100*, CSC inhib 0 and PP5 primary 2.
C=CCn1c(CNc2ccccc2)nnc1SCC(=O)N/N=C/c1ccc(O)cc1O was read as Calb FLC -1, PP1 counter 2, ALR inh 64, CSC inhib 86* and PP5 primary 0.
For O=S(=O)(Cc1ccccc1Cl)NCCOc1ccccc1 the results were Calb FLC -3, PP1 counter -1, ALR inh -8, CSC inhib -10 and PP5 primary 0.
Screening CCOc1cc(/C=C2\NC(=O)NC2=O)cc([N+](=O)[O-])c1O returned Calb FLC 8, PP1 counter -2, ALR inh 88*, CSC inhib 5 and PP5 primary -1.
CCC(=O)Nc1cc(C(=O)O)ccc1Sc1ccccc1 was read as Calb FLC -6, PP1 counter 17*, ALR inh -11, CSC inhib -7 and PP5 primary -2.
For CCOC(=O)c1ccc(NC(=O)CSc2nc3c(c(=O)n2-c2ccccc2OC)SCC3)cc1 the results were Calb FLC -3, PP1 counter 0, ALR inh 99*, CSC inhib -33 and PP5 primary 3.
For CC(C)(C)c1ccc(Oc2ccc(NC(=O)c3ccco3)cn2)cc1 the results were Calb FLC 7, PP1 counter 0, ALR inh 12, CSC inhib 99* and PP5 primary 0.
Fc1cnc(Cl)nc1N1CCN(c2ccccc2)CC1 was read as Calb FLC 3, PP1 counter -1, ALR inh 99*, CSC inhib -5 and PP5 primary 2.
For C[C@@H](C(=O)Nc1ccc(SC(F)F)cc1)N1C(=O)C2CCCCC2C1=O (stereo partly drawn) the results were ALR inh 90* and CSC inhib -17.
For O=C(Nc1ccc(Br)c2ccccc12)c1ccc2ccccc2c1O the results were Calb FLC 19, PP1 counter 3, ALR inh -7, CSC inhib 108* and PP5 primary -1.
C#CCOCCOCCOCCNc1nc(N2CCN(C(=O)[C@H]([C@@H](C)CC)n3cc([C@@H](N)CC(C)C)nn3)CC2)nc(N2CCN(C(=O)[C@H](Cc3cc4ccccc4[nH]3)n3cc([C@@H](N)C(C)CC)nn3)CC2)n1 (stereo partly drawn) was read as Calb FLC 3.
For Cc1nc(CS(=O)(=O)c2ccccc2)cc(Sc2ccc(Cl)cc2Cl)n1 the results were Calb FLC -15, PP1 counter 1, ALR inh -28, CSC inhib -6 and PP5 primary 3.
CN(C)C(=O)N1CCN(C(=O)N(C)C)CC1 was read as Calb FLC -3, PP1 counter -2, ALR inh -20, CSC inhib -11 and PP5 primary 2.
`Cc1cccc(NC(=O)c2ccco2)c1C` gave Calb FLC 4, PP1 counter 0, ALR inh 5 and PP5 primary 4.
`COc1cccc(OCC(O)CN2CCN(c3ccccc3)CC2)c1` (stereo not drawn) gave Calb FLC -4, PP1 counter 0, ALR inh 96*!, CSC inhib 3 and PP5 primary 1.
Screening CCOC(=O)Nc1ccc(C)cc1C returned Calb FLC 3, PP1 counter -1, ALR inh -1, CSC inhib 3 and PP5 primary -1.
Screening Cc1ccc(-c2nnn(CC(=O)N3CCCCC3)n2)c(-n2cnnn2)c1 returned Calb FLC -7, PP1 counter 3, ALR inh -16, CSC inhib -19 and PP5 primary 3.
COc1ccc(-c2nc(C)c(C(C)=O)n2O)cc1[N+](=O)[O-] was read as Calb FLC 52, PP1 counter -3, ALR inh 3, CSC inhib 6 and PP5 primary -1.
